Among the test systems are HT29 colon; SNB-75 CNS; U251 CNS; PC-3 prostate; SK-MEL-5 melanoma; UACC-62 melanoma; LOX IMVI melanoma; SK-MEL-28 melanoma; SK-MEL-2 melanoma; EKVX NSCLC; SN12C renal; UO-31 renal; TK-10 renal; ACHN renal; CAKI-1 renal; A498 renal; CCRF-CEM leukemia; MOLT-4 leukemia; SR leukemia; SNB-19 CNS.
Holding throughout (assay): NCI-60 one-dose screen, 48 h (100 = growth as untreated, 0 = no growth, -100 = all killed)
Holding throughout (conditions): 10 µM unless noted

About 83,000 compounds went through this panel and 20% of them were active in at least one assay; those are over-represented in the sample as a whole.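 48-hour exposure, single concentration, 96-well plates; percent growth endpoint where 0 means no net growth. Active: below 10.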 A number with no mark means an inactive call. Activity calls are given as the source filed them.

Consider `COc1ccc2c(c1)C(=O)c1c-2c(OCCN(C)C)nc2cc(OC)ccc12`, for which the growth with HT29 colon was -43.6% (active); with SNB-75 CNS it was 31.6%; in the test on U251 CNS it was -68.7% (active); in the test on PC-3 prostate, 10.1%; in the test on SK-MEL-5 melanoma, -48.6% (active); in the test with UACC-62 melanoma, 7.14% (active). Moreover, the growth is -89.2% (active) in the test with LOX IMVI melanoma; 29.7% in the test with SK-MEL-28 melanoma; 30.9% in the test on SK-MEL-2 melanoma; 20.6% in the test with EKVX NSCLC; 22.6% in the test with SN12C renal; -43.7% (active) in the test on UO-31 renal. The growth in the test on TK-10 renal was 28.5%; in the test with ACHN renal, -78.6% (active); with CAKI-1 renal, 9.1% (active); with A498 renal it was 38.4%; in the test on CCRF-CEM leukemia it was 13.7%; in the test with MOLT-4 leukemia it was -7.63% (active). Further, in the test on SR leukemia, the growth is -29.2% (active).
`CCC(=O)Nc1ccccc1C#C/C=C\C#Cc1ccccc1C(F)(F)F`: the growth in the test on HT29 colon was 47.9%; in the test with SNB-75 CNS it was 32.3%; in the test on SNB-19 CNS, 66.4%; in the test with SK-MEL-5 melanoma, 60.2%; with UACC-62 melanoma, 38.2%; in the test on LOX IMVI melanoma, 56.1%. For the same compound, the growth in the test on SK-MEL-28 melanoma is 83.8%; in the test on SK-MEL-2 melanoma, 12.4%; in the test with EKVX NSCLC, 52.7%; with SN12C renal it was 58.8%; in the test with UO-31 renal it was 22.4%; in the test with TK-10 renal it was 75%. The growth in the test on ACHN renal is 53.4%; with CAKI-1 renal, 45%; with A498 renal, 11.8%; with CCRF-CEM leukemia it was 39.1%; in the test on MOLT-4 leukemia it was 74.2%.
Regarding `Cc1cc2c(cc1C)Nc1sc(NC(=O)CN3CCN(C)CC3)nc1C(=O)N2`, the growth was 99.8% with HT29 colon; 104% in the test with SNB-75 CNS; 96.6% in the test on SNB-19 CNS; 101% in the test with PC-3 prostate; 105% in the test on UACC-62 melanoma; 108% with SK-MEL-28 melanoma. The growth is 103% in the test with SN12C renal; 94.3% in the test with UO-31 renal; 99.9% in the test on TK-10 renal; 111% in the test with ACHN renal; 106% in the test with CAKI-1 renal; 102% in the test with A498 renal. Further, the results for the growth with CCRF-CEM leukemia, in the test with MOLT-4 leukemia and in the test on SR leukemia were 98.3%, 87.4% and 79%, respectively.
Turning to `Cc1cc(N2CCOCC2)nc(N2CCOCC2)n1`, the growth with HT29 colon was 103%; in the test with SNB-75 CNS, 94.4%; in the test with SNB-19 CNS, 99.7%; in the test with SK-MEL-5 melanoma it was 102%; in the test with UACC-62 melanoma, 99%; with LOX IMVI melanoma, 104%. For the same compound, the growth in the test with SK-MEL-28 melanoma was 113%; in the test with SK-MEL-2 melanoma, 90.6%; in the test with EKVX NSCLC it was 95.7%; in the test with SN12C renal, 95.5%; in the test on UO-31 renal it was -1.48% (active); in the test with TK-10 renal it was 92.2%. Further, the growth with ACHN renal was 108%; in the test with CAKI-1 renal, 96.7%; in the test on A498 renal it was 100%; in the test with CCRF-CEM leukemia, 95.3%; with MOLT-4 leukemia, 104%; in the test with SR leukemia, 105%.
Turning to `CCN(CC)c1ccc(CN(CC(=O)c2ccc(Cl)c(Cl)c2)Cc2ccccc2)cc1`, the growth is 105% in the test with HT29 colon; 93% in the test with SNB-75 CNS; 103% with U251 CNS; 83% in the test on PC-3 prostate; 97.9% with SK-MEL-5 melanoma; 90.9% in the test on UACC-62 melanoma. Moreover, the growth in the test with LOX IMVI melanoma was 94.3%; with SK-MEL-28 melanoma, 110%; in the test on SK-MEL-2 melanoma, 96.9%; with EKVX NSCLC, 108%; in the test with SN12C renal, 101%; in the test with UO-31 renal it was 81.9%. For the same compound, the growth in the test with TK-10 renal is 117%; in the test on ACHN renal it was 107%; with CAKI-1 renal it was 92.3%; with A498 renal it was 92.1%; with CCRF-CEM leukemia, 97.8%; in the test on MOLT-4 leukemia it was 98%. The growth in the test with SR leukemia is 88.3%.
In the case of `CCc1ccc(CCN2C(=O)c3ccccc3C2=O)nc1`, the growth in the test on HT29 colon is 109%; with SNB-75 CNS it was 99%; with SNB-19 CNS, 91.7%; in the test on SK-MEL-5 melanoma it was 107%; in the test with UACC-62 melanoma, 98.6%; in the test with LOX IMVI melanoma, 101%. Moreover, the growth in the test on SK-MEL-28 melanoma was 118%; in the test with EKVX NSCLC it was 91%; with SN12C renal, 103%; with UO-31 renal, 137%; in the test on TK-10 renal, 126%; with ACHN renal, 105%. Also, the growth in the test on A498 renal is 120%; in the test with CCRF-CEM leukemia, 108%; with MOLT-4 leukemia it was 109%; with SR leukemia, 104%.
Take `CC[N+](C)(CC)CCCC(C)Nc1ccnc2cc(Cl)ccc12` (stereo not given): the growth with HT29 colon is 111%; in the test on SNB-75 CNS, 99.8%; in the test with U251 CNS, 98.8%; in the test with PC-3 prostate, 98%; in the test with SK-MEL-5 melanoma it was 101%; in the test with UACC-62 melanoma, 105%. In addition, the growth with LOX IMVI melanoma is 99.7%; in the test with SK-MEL-28 melanoma, 117%; in the test with SK-MEL-2 melanoma it was 108%; in the test with EKVX NSCLC, 109%; in the test with SN12C renal it was 109%; in the test on UO-31 renal, 91.4%. Further, the growth in the test on TK-10 renal was 124%; in the test with ACHN renal, 114%; in the test on CAKI-1 renal, 102%; with A498 renal, 100%; in the test on CCRF-CEM leukemia, 103%.
Take `CC(=O)Oc1ccc(C23c4ccccc4C2(OC(C)=O)c2cc(OC(C)=O)ccc23)cc1` (stereo not given): the growth was 111% in the test with HT29 colon; 54% with SNB-75 CNS; 65.9% with SNB-19 CNS; 88.8% in the test with SK-MEL-5 melanoma; 77.8% in the test on UACC-62 melanoma; 48.2% in the test on LOX IMVI melanoma. Also, the growth is 124% in the test with SK-MEL-28 melanoma; 97.9% in the test on SK-MEL-2 melanoma; 69.4% in the test on EKVX NSCLC; 81.7% in the test with SN12C renal; 11% in the test on UO-31 renal; 63.9% with TK-10 renal. For the same compound, the growth in the test on ACHN renal is 29.4%; in the test with CAKI-1 renal, 85.2%; in the test with A498 renal, 114%; in the test with CCRF-CEM leukemia, 41.8%; in the test with MOLT-4 leukemia, 67.6%; in the test with SR leukemia, -2.28% (active).
With `O=C1OCC/C1=C\OCCCO/C=C1\CCOC1=O`, the growth was 105% in the test with HT29 colon; 97.1% with SNB-75 CNS; 104% in the test on SNB-19 CNS; 105% in the test on SK-MEL-5 melanoma; 91% in the test with UACC-62 melanoma; 98.8% with LOX IMVI melanoma. Besides, the growth in the test with SK-MEL-28 melanoma is 125%; in the test on EKVX NSCLC, 101%; in the test with SN12C renal, 99.3%; in the test on UO-31 renal, 90.7%; with TK-10 renal it was 110%; in the test on ACHN renal, 103%. The growth is 106% in the test with CAKI-1 renal, 119% with A498 renal, 107% in the test on CCRF-CEM leukemia and 111% with MOLT-4 leukemia.

The values are drawn from PubChem BioAssay (NCI).
